Targets with a hit are over-represented here; the source holds about 7,900 in all. About 0.6% of all pairs of compound and target were hits.
Key:
Test in all cases: log2 fold change, soluble protein after heating vs DMSO (PISA); higher = thermal stabilisation; K562 cells, 10 uM, 30 min; active = over 0.2 and 3.5 SD of the protein, either way, in both replicates (recomputed)
[1] = compound: CC1=C(SC2=C1C(=N[C@H](C3=NN=C(N32)C)CC(=O)N)C4=CC=C(C=C4)Cl)C
Summary of the method: (§1)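 Quantification of soluble protein used TMTpro 16plex LC-MS/MS, with channel sums equalised. Samples were the supernatant after 21,000xg for 90 min of pooled aliquots from K562 cells (2×10^6 cells/mL) treated with 10 μM compound for 30 min, heated for 3 min over 48°C-58°C, and extracted in PBS with 0.5% NP-40 at 4°C. Values, from duplicates, describe thermal stability against control samples on a log2 fold-change scale.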

[2] = compound: Cc1sc2c(c1C)C(c1ccc(Cl)cc1)=N[C@@H](CC(=O)OC(C)(C)C)c1nnc(C)n1-2
Summary of the method: as §1

[3] = compound: c1ccc([C@@H]2C[C@H]2NC2CCNCC2)cc1
Summary of the method: as §1

[4] = compound: C1=CC=C(C=C1)[C@H](COC2=CC3=C(C=C2)NC(=O)N3)NC(=O)C4=CC=CN(C4=O)CC5=CC(=C(C=C5)F)F
Summary of the method: as §1

[5] = compound: CC1=C2C(=CC=C1)N=C(N(C2=O)C3=CC=CC=C3C)CN4C=NC5=C(N=CN=C54)N
Summary of the method: as §1

Measured: log2 fold change

CWF19L2 (UniProt Q2TBE0)
UniProt Q2TBE0, sequence (Q2TBE0 whole entry, looked up): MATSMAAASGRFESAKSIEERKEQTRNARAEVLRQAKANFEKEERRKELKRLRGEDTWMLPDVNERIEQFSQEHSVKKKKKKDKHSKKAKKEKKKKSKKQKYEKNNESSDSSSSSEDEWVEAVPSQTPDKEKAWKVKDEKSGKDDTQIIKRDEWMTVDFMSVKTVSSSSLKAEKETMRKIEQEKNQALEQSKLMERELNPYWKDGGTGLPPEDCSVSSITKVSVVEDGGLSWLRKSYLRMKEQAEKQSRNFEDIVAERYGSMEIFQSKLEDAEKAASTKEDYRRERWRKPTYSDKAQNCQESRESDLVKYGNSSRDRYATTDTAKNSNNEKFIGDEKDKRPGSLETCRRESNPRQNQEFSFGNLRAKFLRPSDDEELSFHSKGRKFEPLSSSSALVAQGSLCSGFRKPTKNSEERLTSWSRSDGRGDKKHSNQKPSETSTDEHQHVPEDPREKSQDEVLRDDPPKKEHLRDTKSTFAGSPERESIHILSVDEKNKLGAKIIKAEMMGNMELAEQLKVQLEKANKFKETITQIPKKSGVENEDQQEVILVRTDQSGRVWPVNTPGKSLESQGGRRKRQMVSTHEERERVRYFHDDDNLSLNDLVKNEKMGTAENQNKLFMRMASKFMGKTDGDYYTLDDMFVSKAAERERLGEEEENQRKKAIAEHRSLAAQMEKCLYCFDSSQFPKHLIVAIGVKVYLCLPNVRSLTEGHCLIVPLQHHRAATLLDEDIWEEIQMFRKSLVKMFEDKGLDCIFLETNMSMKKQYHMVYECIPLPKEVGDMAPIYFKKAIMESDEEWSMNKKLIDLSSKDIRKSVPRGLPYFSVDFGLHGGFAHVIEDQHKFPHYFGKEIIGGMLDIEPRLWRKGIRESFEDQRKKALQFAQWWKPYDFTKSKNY
inactive: [1] -0.169 | [2] 0.028 | [3] 0.135

FAM207A (UniProt Q9NSI2)
inactive: [4] 0.107 | [5] 0.001 | [2] 0.021

F2RL3 (UniProt Q96RI0)
inactive: [1] 0.175 | [5] 0.06 | [2] -0.197 | [3] 0.032

DNM2 isoform 4 (UniProt P50570)
UniProt P50570, sequence (P50570 whole entry, looked up): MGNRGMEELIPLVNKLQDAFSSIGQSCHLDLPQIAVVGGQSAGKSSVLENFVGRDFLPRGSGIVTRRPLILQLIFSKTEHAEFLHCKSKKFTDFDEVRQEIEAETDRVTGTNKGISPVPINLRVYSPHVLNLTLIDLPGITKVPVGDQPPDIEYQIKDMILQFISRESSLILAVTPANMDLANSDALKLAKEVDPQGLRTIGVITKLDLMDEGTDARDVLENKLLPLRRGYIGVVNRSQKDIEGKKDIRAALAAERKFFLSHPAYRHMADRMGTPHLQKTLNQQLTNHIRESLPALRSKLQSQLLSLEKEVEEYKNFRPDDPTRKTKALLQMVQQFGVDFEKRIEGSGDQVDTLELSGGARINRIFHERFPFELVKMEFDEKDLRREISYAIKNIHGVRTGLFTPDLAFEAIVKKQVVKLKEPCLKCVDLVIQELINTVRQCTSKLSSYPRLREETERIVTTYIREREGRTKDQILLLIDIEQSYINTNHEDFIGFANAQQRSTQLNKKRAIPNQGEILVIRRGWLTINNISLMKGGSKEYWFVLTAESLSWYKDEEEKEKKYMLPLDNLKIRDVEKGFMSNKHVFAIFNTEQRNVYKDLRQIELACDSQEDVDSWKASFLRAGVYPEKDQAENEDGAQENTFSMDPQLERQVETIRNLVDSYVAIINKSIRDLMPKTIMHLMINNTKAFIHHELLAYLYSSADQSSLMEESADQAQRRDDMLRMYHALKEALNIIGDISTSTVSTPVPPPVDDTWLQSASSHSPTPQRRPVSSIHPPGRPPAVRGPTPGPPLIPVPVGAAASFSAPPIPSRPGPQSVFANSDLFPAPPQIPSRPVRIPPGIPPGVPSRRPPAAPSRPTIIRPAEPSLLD
inactive: [4] 0.015 | [1] 0.065 | [3] -0.022

DCP2 (UniProt Q8IU60)
inactive: [1] -0.121 | [5] -0.044 | [2] 0.077 | [3] 0.068

ELF1 (UniProt P32519)
UniProt P32519, sequence (P32519 whole entry, looked up): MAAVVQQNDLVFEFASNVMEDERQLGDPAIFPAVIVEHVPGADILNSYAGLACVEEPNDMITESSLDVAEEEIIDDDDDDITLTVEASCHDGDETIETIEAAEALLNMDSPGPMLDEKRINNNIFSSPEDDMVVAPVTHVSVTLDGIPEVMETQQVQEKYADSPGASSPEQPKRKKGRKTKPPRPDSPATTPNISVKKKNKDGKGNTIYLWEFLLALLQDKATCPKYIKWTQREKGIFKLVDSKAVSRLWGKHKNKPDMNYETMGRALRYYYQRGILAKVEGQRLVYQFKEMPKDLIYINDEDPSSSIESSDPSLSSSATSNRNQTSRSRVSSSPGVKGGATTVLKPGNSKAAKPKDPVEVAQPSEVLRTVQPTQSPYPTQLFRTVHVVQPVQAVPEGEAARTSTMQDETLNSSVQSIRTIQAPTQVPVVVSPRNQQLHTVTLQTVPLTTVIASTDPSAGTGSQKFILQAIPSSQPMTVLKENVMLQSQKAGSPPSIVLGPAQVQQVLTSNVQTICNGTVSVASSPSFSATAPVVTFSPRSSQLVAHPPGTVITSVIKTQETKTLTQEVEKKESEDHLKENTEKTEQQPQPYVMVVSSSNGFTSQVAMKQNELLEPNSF
inactive: [1] 0.008 | [2] 0.017 | [3] 0.007

CYB561A3 isoform 2 (UniProt Q8NBI2)
inactive: [4] 0.033 | [1] -0.009 | [2] -0.075 | [3] 0.002

ELOVL7 (UniProt A1L3X0)
UniProt A1L3X0, sequence (A1L3X0 whole entry, looked up): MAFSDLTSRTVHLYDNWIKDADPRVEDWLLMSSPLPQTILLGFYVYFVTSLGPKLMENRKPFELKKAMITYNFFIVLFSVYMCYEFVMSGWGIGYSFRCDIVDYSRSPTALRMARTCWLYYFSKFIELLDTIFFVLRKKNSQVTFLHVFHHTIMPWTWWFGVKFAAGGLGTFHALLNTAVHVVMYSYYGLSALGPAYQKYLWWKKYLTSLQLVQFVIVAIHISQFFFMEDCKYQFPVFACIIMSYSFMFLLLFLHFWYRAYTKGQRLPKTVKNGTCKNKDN
inactive: [1] 0.077 | [2] -0.066 | [3] -0.01

DLK1 (UniProt P80370)
UniProt P80370, sequence (P80370 whole entry, looked up): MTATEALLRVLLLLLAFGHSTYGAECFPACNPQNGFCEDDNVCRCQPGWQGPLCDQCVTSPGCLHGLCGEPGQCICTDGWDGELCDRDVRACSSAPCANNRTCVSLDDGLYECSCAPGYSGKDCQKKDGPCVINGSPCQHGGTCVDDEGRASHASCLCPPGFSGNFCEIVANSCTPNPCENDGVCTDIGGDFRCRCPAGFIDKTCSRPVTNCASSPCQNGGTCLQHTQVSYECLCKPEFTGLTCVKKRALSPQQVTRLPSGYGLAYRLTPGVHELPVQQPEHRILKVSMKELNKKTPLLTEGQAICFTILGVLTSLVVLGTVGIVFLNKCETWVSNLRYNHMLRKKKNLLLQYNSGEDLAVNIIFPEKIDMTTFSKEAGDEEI
inactive: [1] 0.065 | [5] 0.198 | [3] 0.051

CYP24A1 (UniProt Q07973)
UniProt Q07973, sequence (Q07973 whole entry, looked up): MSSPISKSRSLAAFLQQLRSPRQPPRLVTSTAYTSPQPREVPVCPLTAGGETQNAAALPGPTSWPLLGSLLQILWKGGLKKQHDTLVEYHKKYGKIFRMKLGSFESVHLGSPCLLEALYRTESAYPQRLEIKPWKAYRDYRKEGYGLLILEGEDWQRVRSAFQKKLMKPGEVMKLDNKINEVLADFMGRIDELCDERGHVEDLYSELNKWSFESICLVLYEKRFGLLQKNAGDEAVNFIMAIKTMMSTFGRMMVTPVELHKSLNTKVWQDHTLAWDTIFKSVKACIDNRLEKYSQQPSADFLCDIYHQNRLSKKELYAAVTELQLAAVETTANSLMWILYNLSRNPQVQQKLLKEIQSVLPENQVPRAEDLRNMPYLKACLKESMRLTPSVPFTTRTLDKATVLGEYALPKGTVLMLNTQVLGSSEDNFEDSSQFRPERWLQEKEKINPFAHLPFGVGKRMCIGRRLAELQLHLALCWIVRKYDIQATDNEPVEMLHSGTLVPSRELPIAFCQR
inactive: [4] 0.17 | [5] -0.175 | [2] 0.266

EIF3J isoform 2 (UniProt O75822)
UniProt O75822, sequence (O75822 whole entry, looked up): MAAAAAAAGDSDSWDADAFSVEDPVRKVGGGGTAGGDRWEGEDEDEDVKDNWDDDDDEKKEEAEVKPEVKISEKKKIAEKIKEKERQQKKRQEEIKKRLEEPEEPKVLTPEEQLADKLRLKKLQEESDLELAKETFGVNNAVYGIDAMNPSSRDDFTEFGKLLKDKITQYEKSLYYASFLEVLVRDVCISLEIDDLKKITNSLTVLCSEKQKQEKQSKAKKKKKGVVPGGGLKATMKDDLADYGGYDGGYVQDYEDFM
inactive: [4] 0.092 | [5] 0.25 | [2] 0.049

EHBP1 (UniProt Q8NDI1)
UniProt Q8NDI1, sequence (Q8NDI1 whole entry, looked up): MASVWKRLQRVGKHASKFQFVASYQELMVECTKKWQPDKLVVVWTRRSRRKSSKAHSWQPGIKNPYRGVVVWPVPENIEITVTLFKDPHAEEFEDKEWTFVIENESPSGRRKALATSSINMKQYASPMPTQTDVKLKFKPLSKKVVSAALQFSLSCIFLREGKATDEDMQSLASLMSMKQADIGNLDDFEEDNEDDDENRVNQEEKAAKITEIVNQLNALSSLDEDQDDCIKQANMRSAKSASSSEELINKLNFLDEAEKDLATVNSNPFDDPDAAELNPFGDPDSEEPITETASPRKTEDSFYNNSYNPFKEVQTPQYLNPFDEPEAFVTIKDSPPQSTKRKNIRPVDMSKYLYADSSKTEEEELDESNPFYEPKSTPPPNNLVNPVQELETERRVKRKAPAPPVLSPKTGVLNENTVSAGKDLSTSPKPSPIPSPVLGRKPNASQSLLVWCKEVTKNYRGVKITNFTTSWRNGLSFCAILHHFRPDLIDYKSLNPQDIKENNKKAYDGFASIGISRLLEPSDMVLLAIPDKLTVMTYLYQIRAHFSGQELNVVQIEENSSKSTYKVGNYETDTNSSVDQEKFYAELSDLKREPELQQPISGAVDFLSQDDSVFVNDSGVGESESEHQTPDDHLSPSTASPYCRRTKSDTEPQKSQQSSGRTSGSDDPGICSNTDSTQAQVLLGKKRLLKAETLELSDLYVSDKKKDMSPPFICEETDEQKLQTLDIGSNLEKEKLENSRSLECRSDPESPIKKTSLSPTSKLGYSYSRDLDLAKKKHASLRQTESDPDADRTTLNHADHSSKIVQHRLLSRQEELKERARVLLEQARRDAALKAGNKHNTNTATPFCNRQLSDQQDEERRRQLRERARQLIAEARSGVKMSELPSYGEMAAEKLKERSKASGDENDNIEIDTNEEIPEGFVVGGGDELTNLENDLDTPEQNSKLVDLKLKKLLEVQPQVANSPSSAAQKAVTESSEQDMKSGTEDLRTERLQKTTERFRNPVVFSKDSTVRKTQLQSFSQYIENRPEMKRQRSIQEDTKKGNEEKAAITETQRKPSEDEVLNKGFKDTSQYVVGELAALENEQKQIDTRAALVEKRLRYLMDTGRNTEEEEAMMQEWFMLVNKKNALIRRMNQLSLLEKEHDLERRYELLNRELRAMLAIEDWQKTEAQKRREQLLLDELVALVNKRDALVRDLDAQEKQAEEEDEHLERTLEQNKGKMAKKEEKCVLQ
inactive: [1] -0.163 | [2] 0.041 | [3] 0.229
